The list is not random: actives were taken first. Their share in the collection is about 21%.
DT40 TDP1 no CPT: qHTS for Inhibitors of human tyrosyl-DNA phosphodiesterase 1 (TDP1): qHTS in cells in absence of CPT. DT40 Tdp1-/- hTDP1 cells, no CPT, ATP luminescence, 48 h. Potency, µM (highest dose often 46.2 µM), without a hit: at the top dose activity change, negative = growth inhibition, most hits filed as inhibitors. hit rate 15% among 420,000. AID 686978, 2013; further: potency means the concentration at half of the fitted maximal effect; on the % scale 0 is the no-effect control and ±100 the full control effect; nearly all actives have a fitted effect of over 55% in size
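Cells were dispensed at 400 per well, compounds added by pin tool, plates incubated ≥48 hr at 37 °C, then CellTiter-Glo added for 30 min at room temperature before luminescence reading. Line: DT40 Tdp1-/- complemented with hTDP1; camptothecin omitted.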
DRD3 antagonist: qHTS of D3 Dopamine Receptor Antagonist: qHTS | AID 652054, 2013 | hit rate 2.5% among 360,000 | D3R cells, DiscoveRx beta-arrestin luminescence, antagonist mode; hits give low values | max response, negative = inhibition, % | D(3) dopamine receptor (Homo sapiens), P35462; in the data active means max response below about -50%; inconclusive means no clear call, values can overlap the other calls; further: on the % scale 0 is the no-effect control and ±100 the full control effect
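Cells plated overnight at 1500 cells/well, then exposed to library compounds with dopamine controls for 90 minutes at 37 degrees C. DiscoveRx reagent added for 30–60 minutes at room temperature; luminescence read, quantitative HTS format.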
IL-1B inflam inh: qHTS for Inhibitors of Inflammasome Signaling: IL-1-beta AlphaLISA Primary Screen | THP-1 LPS/ATP IL-1B secretion, AlphaLISA, 16 h; hits give low values | activity change, % at 57.5 µM | hit rate 4.7% among 360,000 | AID 743279, 2014; in the data active means activity change below about -50%; inconclusive means mostly about -30% to -49%; further: on the % scale 0 is the no-effect control and ±100 the full control effect
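THP-1 cells pretreated 1 hr with compounds (up to 57.5 uM final), then stimulated with LPS (250 ng/mL final) plus ATP (1.25 mM final); secreted IL-1B measured by AlphaLISA after 16 hr, decreased signal indicating inhibition.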
D3 ag: qHTS of D3 Dopamine Receptor Agonist: qHTS; D(3) dopamine receptor (Homo sapiens), P35462; D3R DiscoveRx beta-arrestin cells, luminescence, 90 min; max activation, %; hit rate 0.58% among 410,000; AID 652048, 2013; in the data active means max activation above about 30%; further: 0% is about no effect
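Agonist mode: compounds and dopamine controls were applied to plated cells for 90 min at 37 degrees C after an overnight attachment at 1500 cells/well. Luminescent read-out followed 30 - 60 minutes at room temperature with DiscoveRx detection reagent.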
ClpP mod: qHTS Assay for Activators of ClpP; ATP-dependent Clp protease proteolytic subunit (Bacillus subtilis (strain 168)), P80244; purified B. subtilis ClpP, FRET peptide cleavage, 20 min; Potency, µM (highest dose often 57.5 µM), for inactives: at the highest dose activity change, negative = active; hit rate 1.9% among 340,000; AID 651965, 2013; active means well fitted falling curve with a large enough effect; inconclusive means small, poorly fitted or top-dose-only effect; inactive means no such curve, though single readings can be large or run the other way; further: potency means the concentration at half of the fitted maximal effect; the source files actives as falling curves though it sought activators and does not explain the sign; nearly all actives have a fitted effect of over 65% in size
Target sequence (P80244 whole entry, looked up): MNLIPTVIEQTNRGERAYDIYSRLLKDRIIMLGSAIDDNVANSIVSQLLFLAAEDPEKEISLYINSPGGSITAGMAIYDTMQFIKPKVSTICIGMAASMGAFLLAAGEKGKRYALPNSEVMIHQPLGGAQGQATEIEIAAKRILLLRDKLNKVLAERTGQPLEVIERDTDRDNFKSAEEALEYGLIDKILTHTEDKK
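Buffer: 100 mM Tris/HCl pH8, 100 mM KCl, 0.05% low protease BSA, 2.5% glycerol, 0.01% Tween-20. ClpP 10 microg/mL final; 20 min RT; delta FRET normalized to ADEP and DMSO controls.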
TDP1 cell CPT: qHTS for Inhibitors of human tyrosyl-DNA phosphodiesterase 1 (TDP1): qHTS in cells in presence of CPT. hit rate 12% among 420,000. Potency, µM (top dose mostly 46.2 µM), for the others: at the highest dose activity change, negative = growth inhibition, usual class: inhibitors. chicken DT40 Tdp1-/-;hTDP1 cells + 20 nM CPT, ATP luminescence, 48 h; further: potency means the concentration at half of the fitted maximal effect; on the % scale 0 is the no-effect control and ±100 the full control effect; nearly all actives have a fitted effect of over 55% in size
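Chicken DT40 Tdp1-/- cells complemented with human TDP1, 400 cells/well, exposed to compounds plus 20 nM camptothecin for at least 48 h at 37 C; viability read as ATP content by CellTiter-Glo luminescence.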
Active calls of the source: *; ? = inconclusive; nt = no result given; + = active, no number; [ ] = another dose, or the depositor's remark. Unless noted, the call rests on the fitted dose curve; in most records, active means well fitted inhibition curve with a large enough effect; inconclusive means small, poorly fitted or top-dose-only effect; inactive means flat fitted curve, though single readings scatter.

SMILES | DT40 TDP1 no CPT | DRD3 antagonist | IL-1B inflam inh | D3 ag | ClpP mod | TDP1 cell CPT
Cn1c(=O)c2c(ncn2CC(=O)OCC(=O)NCc2ccc(F)cc2)n(C)c1=O | ? | 26 | 7 | 1 | -1% | 14%
CN1CCN(C(=O)CCCOc2ccc(Cl)cc2Cl)CC1 | -24% | -53* | -17 | -3 | -2% | -25%
COc1ccc(-c2csc(NC(=O)c3ccc(OCC(=O)N4CCOCC4)c(OC)c3)n2)cc1OC | 15µM* | 114 | -94* | 15 | -4% | 16µM*
COc1ccc(/C=C/C(=O)OCC(=O)c2ccccc2F)cc1 | ? | 6 | -13 | -3 | -3% | -26%
Cc1cc(C)c(OCC(=O)Nc2cccc(-c3nc4ncccc4o3)c2)c(Br)c1 | ? | nt | nt | 10 | -16% | ?
CCc1ccc(NC(=O)Cn2c(=O)n(Cc3ccco3)c(=O)c3cccnc32)cc1 | -21% | nt | nt | -19 | ? | -16%
COc1ccc(-c2c(C)nn3c(C(F)(F)F)cc(-c4ccccc4)nc23)cc1 | ? | nt | nt | 7 | 0% | ?
CC1=C(C(=O)OC(C)C)[C@@H](c2cccc3nonc23)C([N+](=O)[O-])=C(C)N1 | 15µM* | nt | nt | nt | nt | ?
O=C(Nc1ccc(S(=O)(=O)NC2=NCCCCC2)cc1)c1cccs1 | ? | 9 | 3 | -1 | -3% | -25%
CN(CC(=O)Nc1ccc(N2CCOCC2)cc1)C(=O)CCCOc1ccc(Cl)cc1Cl | ? | 8 | -17 | -1 | nt | 9.2µM*
COc1ccccc1-n1ccnc1SCC(=O)NCc1ccco1 | ? | -14 | -1 | -1 | nt | ?
O=C(Nc1cc(Cl)ccc1Cl)N1CCCC1 | 18µM* | 10 | -26 | -2 | 2% | 21µM*
Cc1ccc(OC(C)C(=O)N2CCCc3ccccc32)cc1 (stereo not given) | 26µM* | -26 | -8 | 0 | -2% | ?
Cc1ccc(-c2nc(CS(=O)CC(=O)N3CCN(c4ccc(Cl)cc4)CC3)c(C)o2)cc1 (stereo not given) | 21µM* | nt | nt | 7 | -1% | 16µM*
Cc1ccc(CN2CCN(C3CCNCC3)C(=O)C2=O)cc1 | 0% | nt | nt | -27 | 2% | -13%
CCn1cc2nc(SCC(=O)Nc3cccc(Cl)c3C)n(Cc3ccc(Cl)cc3)c(=O)c2n1 | ? | nt | nt | -9 | -3% | ?
COc1ccc(CCNC(=O)c2c(C)nn(-c3ccc(F)cc3)c2-n2cccc2)c(OC)c1OC | nt | nt | nt | 8 | -1% | nt
CN1CCCN(C(=O)c2ccc(Cl)s2)CC1 | 0% | 12 | 11 | -16 | 0% | -29%
CCc1nc2cc(C(=O)N3CCC[C@H]3CO)cc(NC(=O)c3ccccc3OC)c2n1C | -7% | nt | nt | nt | nt | 11%[9.04 µM]
CC(C)C1C(=O)N(Cc2cn(CCC3OCCO3)nn2)CCS(=O)(=O)N1Cc1ccc(-c2ccc(Cl)c(Cl)c2)cc1 (stereo not given) | 0.92µM* | -10 | -27 | 0 | -5% | 2.1µM*
Cc1c(CCNC(=O)c2ccco2)sc2nc(-c3ccc(F)cc3)nn12 | 23µM* | nt | nt | 7 | 0% | 21µM*
Cc1ccc(C)c(Nc2nn3c(=O)c4ccc(C(=O)NCCc5ccccc5)cc4nc3s2)c1 | 8.2µM* | nt | nt | 1 | 0% | 3.7µM*
CC(CN1CCOCC1)OC(=O)c1ccc(Br)cc1 (stereo not given) | 0.65µM* | -67* | 31 | -18 | -2% | 0.92µM*
COc1ccccc1C1NC=C([N+](=O)[O-])C=C1[N+](=O)[O-] (stereo not given) | -7% | -62* | -11 | -19 | nt | -4%
